TexasRed fluor: alters Texas Red total fluorescence, flagging assay interference | TRb/SRC2 Texas Red total fluorescence interference | Potency, µM (highest dose often 106 µM), without a hit: at the top dose fluorescence change, negative = quenching | 0.29% of 280,000 active | AID 1479; active = well fitted curve in either direction with a large enough effect; inconclusive = small, poorly fitted or top-dose-only effect
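Human TRβ ligand-binding domain (0.6 uM) and Texas Red SRC2 peptide (20 nM) in Tris buffer with 1 uM T3 and 5% DMSO were incubated with pinned compound for 5 hr at ambient temperature. Total fluorescence was computed as S + 2P (555/632 nm).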
Tau FP inhib: blocks human tau fibril formation measured by polarization. P10636. 0.39% of 280,000 active. Potency, µM (series often up to 57.7 µM), inactives show top-dose activity, negative = inhibition, most hits filed as inhibitors. K18 P301L tau heparin fibrillization, Alexa594 FP, 6 h; note: nearly all actives have a fitted effect of over 55% in size
Target sequence (P10636 561-689 P618L limits assumed): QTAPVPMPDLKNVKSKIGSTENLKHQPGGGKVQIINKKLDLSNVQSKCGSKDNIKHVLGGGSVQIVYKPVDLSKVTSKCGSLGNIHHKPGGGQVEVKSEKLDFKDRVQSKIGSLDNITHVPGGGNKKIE
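Heparin (20 uM) drove fibril formation of recombinant tau K18 P301L, 15 uM unlabeled with 0.24 uM Alexa 594 label, for 6 hr at 37 C in 100 mM sodium acetate pH 7. Fluorescence polarization (555/632 nm) read 1 hr after 30 uM ThT.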
TRb SRC2 PPI: TRbeta-SRC2 interaction inhibition | P10828 | TRbeta-SRC2 peptide binding, fluorescence polarization; receptor liganded with 1 µM T3 | Potency, µM (doses to about 106 µM), for inactives: at the top dose activity change, negative = inhibition, most hits filed as inhibitors | 0.065% of 280,000 active | AID 1469;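 note: plate controls were bound peptide for no effect and peptide without receptor for full effect; nearly all actives have a fitted effect of over 50% in size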
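Fluorescence polarization of 20 nM Texas Red SRC2 peptide with 0.6 uM human TRb ligand-binding domain, in Tris buffer with 1uM T3 and 5% DMSO. Incubated 5 hr ambient; normalized to unbound and bound controls.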
Tau fluor cs: counter-screen for tau fibril formation inhibitors. tau K18 P301L Alexa594 fluorescence, heparin fibrillization. Potency, µM (doses to about 57.7 µM), without a hit: at the top dose activity change, negative = decrease. 0.93% of 280,000 active. AID 1463; note: nearly all actives have a fitted effect of over 55% in size
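Human tau K18 P301L (15 uM unlabeled, 0.24 uM Alexa 594-labeled) in 100 mM sodium acetate pH 7 with 20 uM heparin, 6 hr at 37 C. ThT 30 uM added, 1 hr ambient; Alexa 594 FP and total fluorescence read at 555/632 nm.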
RGS12 GoLoco inh: RGS12 GoLoco-Gai1 interaction inhibition; P63096; Potency, µM (doses to about 61.6 µM), for inactives: top-dose activity, negative = inhibition, hits mostly inhibitors; 0.44% of 230,000 active; Gai1:RGS12 GoLoco peptide FP, rhodamine, 10 min; active = well fitted inhibition curve with a large enough effect, not every such curve was filed as active; inactive = no such curve, though single readings can be large or run the other way; note: nearly all actives have a fitted effect of over 30% in size
Target sequence (P63096 whole entry, looked up): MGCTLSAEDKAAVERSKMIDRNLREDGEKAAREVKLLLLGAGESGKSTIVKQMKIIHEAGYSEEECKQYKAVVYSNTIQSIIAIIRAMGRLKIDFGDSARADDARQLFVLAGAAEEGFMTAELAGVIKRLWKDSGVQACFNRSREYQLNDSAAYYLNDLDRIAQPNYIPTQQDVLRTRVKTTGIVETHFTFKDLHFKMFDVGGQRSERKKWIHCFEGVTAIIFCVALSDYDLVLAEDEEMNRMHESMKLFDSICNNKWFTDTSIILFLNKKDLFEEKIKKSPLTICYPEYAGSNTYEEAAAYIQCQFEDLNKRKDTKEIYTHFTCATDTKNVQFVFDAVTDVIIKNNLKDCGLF
Tau ThT inhib: inhibitors of human tau fibril formation, thioflavin T binding; P10636; recombinant tau K18 P301L, heparin-induced fibrillization, ThT fluorescence; Potency, µM (highest dose often 57.4 µM), for the others: at the highest dose activity, negative = inhibition, most hits filed as inhibitors; 2.1% of 270,000 active; AID 1460; note: nearly all actives have a fitted effect of over 55% in size
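ThT emission at 510 nm, taken 1 hr after adding 30 uM dye, quantifies aggregates formed when 20 uM heparin acts on human tau K18 P301L for 6 hr at 37 C.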
* = called active by the depositor; ? = inconclusive; nt = not tested or not shown; ! = not confirmed by another sample; [ ] = remark or other dose. An excerpt weighted towards active compounds, which were near 3.2% of everything screened. Unless noted, calls come from the whole dose curve; as a rule, active = well fitted curve in the direction sought with a large enough effect; inconclusive = small, poorly fitted or top-dose-only effect, or another doubt; inactive = no such curve, though single readings can be large; an effect the other way counts as inactive or inconclusive. Unless noted, % is set by controls: 0 for no effect and ±100 for the full control effect; potency is the fitted concentration of half-maximal effect.

SMILES	TexasRed fluor	Tau FP inhib	TRb SRC2 PPI	Tau fluor cs	RGS12 GoLoco inh	Tau ThT inhib
CN=c1scc(C)n1/N=C/c1ccc2c(c1)OCO2	-3%	3%	4%	?	4%	11µM*
COc1ccc(Nc2oc(COc3ccc(Cl)cc3)nc2C#N)cc1	0%	11%	-1%	20µM*[quencher]	-1%	?
O=C1COC(c2ccccc2O)=NN1CCCN1CCCC1	nt	nt	nt	nt	7%[14.2 µM]	nt
COc1ccc2nc(-n3c(C)ccc3C)sc2c1	-2%	-12%	0%	-12%	43%	?
CCCCc1nc2c(c3c1C[C@H](C)OC3)CN(C(=O)N[C@@H](C)c1ccccc1)CC2	-16%[11.2 µM]	1%[11.6 µM]	0%[11.2 µM]	-4%[11.6 µM]	12%[14.2 µM]	4%[11.5 µM]
CC1(C)CC(=O)C(CC2=C(O)CC(C)(C)CC2=O)=C(O)C1	-5%	40µM*	-4%	-23%	-32%	16µM*
CCCC[C@@H](C)/C=C(C)/C=C(\C)C(=O)NC1=C[C@@](O)(/C=C/C=C/C=C/C(=O)NC2=C(O)CCC2=O)[C@@H]2O[C@@H]2C1=O	-7%	nt	-15%	nt	nt	nt
O=C(Cn1c(=O)n(Cc2ccc(C(=O)NCc3ccccc3Cl)cc2)c(=O)c2ccccc21)Nc1ccc(F)c(Cl)c1	0%	14µM*	-2%	-17%	nt	-2%
CN1CCN(c2cc3c(c4c2[nH]c2ccccc24)C(=O)CC(C)(C)C3)CC1	-5%	?	-8%	14µM*[quencher]	10%	?
COc1ccc(-c2cn3nc(N4CCCC(C(=O)NCc5ccccc5Cl)C4)sc3n2)cc1 (configuration not stated)	-5%	7%	5%	?	nt	?
CCc1ccc2nc(N(Cc3cccnc3)C(C)=O)sc2c1	-2%	0%	-6%	-16%	nt	-12%
Cc1c(C(=O)O)cccc1-c1ccc(/C=N/Nc2ccc(Br)cc2)o1	-7%	-12%	1%	?	8%	11µM*
CCOc1cc(/C=N/NC(=O)c2cccc([N+](=O)[O-])c2)ccc1OS(=O)(=O)c1ccccc1	-2%	-8%	-1%	14µM*[quencher]	3%	-17%
c1ccc(-c2nc(-c3cccs3)[nH]c2-c2ccccc2)cc1	0%	0%	-7%	?	-5%	7%
Cc1ccc(-n2c(C)cc(/C=N/Nc3ccc([N+](=O)[O-])cn3)c2C)cc1	1%	6%	-1%	?	3.5µM*	2µM*
COCCCNc1oc(-c2ccc(COc3ccc(Cl)cc3)o2)nc1C#N	-8%	?	-3%	11µM*[quencher]	nt	?
CCCNC(=O)C1CCN(c2ncnc3c2nc2n3CCCCC2)CC1	4%	-4%	1%	1%	nt	-3%
Fc1cccc2sc(Nc3nc4cc5c(cc4s3)OCCO5)nc12	-2%	-5%	-3%	14µM*[quencher]	-2%	?
CC(=O)Nc1ccc(C(=O)Nc2ccc3c(c2)N(C2CCCC2)C(=O)c2ccccc2S3)cc1	-4%	13µM*	-8%	?	nt	13%
Oc1c(C=C2N=c3ccccc3=N2)sc(=S)n1C1CCCCC1	5%	-1%	-3%	-9%	-4%	-10%
O=C(NC1CCCCCC1)c1ccc(CS(=O)c2cccc(Cl)c2)o1 (configuration not stated)	-1%	7%	-2%	0%	nt	4%
N#Cc1cccc(N=c2ssnc2Cl)c1	-5%	?	-7%	-18%	-23%	11µM*
CC(=O)NC/C(C)=N\Nc1ccc([N+](=O)[O-])cc1	-5%	-1%	1%	-27%	6%	16µM*
C=CC[C@@H]1C=C[C@@H](O/N=C2/C[C@@H](O)[C@@H](O)[C@@H]3[C@@H]4C(=O)N(CC)C(=O)[C@H]4CC[C@@H]23)[C@@H](CO)O1	1%[11.2 µM]	-1%[11.6 µM]	3%[11.2 µM]	-3%[11.6 µM]	nt	2%[11.5 µM]
CCOC(=O)N1CCC2(CC1)C(C#N)=C(N)Oc1n[nH]c(C)c12	1%	1%	-14%	-8%	-2%	-10%
SMILES	TexasRed fluor	Tau FP inhib	TRb SRC2 PPI	Tau fluor cs	RGS12 GoLoco inh	Tau ThT inhib
COC(=O)c1c(NC(=O)C(Cl)Cl)sc2c1C(C(=O)OC)CC2 (configuration not stated)	0%	3%	4%	-26%	16%	?
COc1ccc(-c2cc(C3C4C=CCC(C)C4C(=O)N3Cc3ccccc3)ccc2F)cc1OC (configuration not stated)	0%	nt	-8%	nt	nt	nt
O=C1c2ccccc2C(=O)c2cc(S(=O)(=O)Nc3cccc4cccnc34)ccc21	-1%	nt	4%	nt	nt	nt
Cc1ccccc1NC(=O)c1ccc(Cl)c(S(=O)(=O)N2CCCCCC2)c1	0.79µM*[quencher]	-3%	?	-15%	nt	-3%
O=C1/C(=C/c2ccc(O)c(O)c2)SC(=S)N1Nc1ccccc1	10%	-5%	22%	11µM*[quencher]	265%	5µM*
Cn1cccc1/C=C1\CCC/C(=C\c2cccn2C)C1=O	-1%	8%	9%	?	80%	5µM*
CCCOCC(C)O (configuration not stated)	-3%	nt	3%	nt	-19%	nt
Oc1csc(Cc2nc(-c3ccc(-c4ccccc4)cc3)cs2)n1	-4%	5%	1%	-29%	27%	?
COCCn1c(C)cc(O)c(C(c2ccccc2)N2CCN(c3ccc(F)cc3)CC2)c1=O (configuration not stated)	2%	-13%	7%	-5%	nt	?
C[C@@H]1NC(=O)[C@@H](C)COC(=O)[C@H](C)NC(=O)[C@@H](C)COC1=O	1%[11.2 µM]	-7%[11.6 µM]	-2%[11.2 µM]	-4%[11.6 µM]	nt	-3%[11.5 µM]
COc1ccc(Cn2c(C(=O)O)c(CNCCc3cc(OC)ccc3OC)c3ccc(C)cc32)cc1	-1%	14%	-7%	1%	nt	-7%
Cc1ccc(-n2c(Cl)c(Cl)nc(Cl)c2=O)cc1	-2%	?	-6%	-8%	2µM*	?
Cc1[nH]c2ccccc2c1/C=N/NC(=S)NCc1ccccc1	-6%	-8%	6%	13µM*[quencher]	9%	?
Nc1ccc(C(=O)N/N=C\C=C\c2ccc([N+](=O)[O-])cc2)cc1	-3%	-7%	8%	-16%	10%	2.8µM*
O=Cc1[nH]c2ccccc2c1N(C(=O)CCl)c1ccccc1	0%	?	1%	-27%	8%	32µM*
N#C/C(=C\c1ccco1)C(=O)NCc1ccccc1	0%	1%	9%	8%	9%	17%
Cc1cc(C)cc(NS(=O)(=O)c2ccc3[nH]cc(C(=O)NCCc4ccccc4)c(=O)c3c2)c1	0%	?	5%	?	nt	2%
CC(=O)c1c(C(C)=O)c(C)n(-c2ccc(N)c(C)c2)c1C	45µM*[fluorescent]	-1%	22µM*	0%	-4%	-16%
CCCCCCCC1=CC2=C(Cl)C(=O)C(C)(OC(C)=O)C(=O)C2=CN1C (configuration not stated)	2%	-13%	0%	-23%	-4%	?

Screens deposited in PubChem by National Center for Advancing Translational Sciences (NCATS).
